# In PubChem BioAssay AID588474 (The Scripps Research Institute Molecular Screening Center, 2011):
# Unmarked numbers belong to inactive results. Calls of active or inactive are those of the source.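 Rule for the calls: active = inhibition of at least 75% in the gel-based probe competition assay; inactive = inhibition below 75%.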
# Biological target: Platelet-activating factor acetylhydrolase (Mus musculus) (UniProt Q60963)
# Experiment: recombinant plasma PAF acetylhydrolase inhibition – biochemical, gel-based competitive ABPP, fluorescence, orthogonal assay, late-stage follow-up (AID 588474)
# Details: recombinant mouse pPAFAH, FP-Rh fluorescence, at 5 µM, stronger effect = higher value
# Sequence of Platelet-activating factor acetylhydrolase (Mus musculus) (Q60963 whole entry, looked up): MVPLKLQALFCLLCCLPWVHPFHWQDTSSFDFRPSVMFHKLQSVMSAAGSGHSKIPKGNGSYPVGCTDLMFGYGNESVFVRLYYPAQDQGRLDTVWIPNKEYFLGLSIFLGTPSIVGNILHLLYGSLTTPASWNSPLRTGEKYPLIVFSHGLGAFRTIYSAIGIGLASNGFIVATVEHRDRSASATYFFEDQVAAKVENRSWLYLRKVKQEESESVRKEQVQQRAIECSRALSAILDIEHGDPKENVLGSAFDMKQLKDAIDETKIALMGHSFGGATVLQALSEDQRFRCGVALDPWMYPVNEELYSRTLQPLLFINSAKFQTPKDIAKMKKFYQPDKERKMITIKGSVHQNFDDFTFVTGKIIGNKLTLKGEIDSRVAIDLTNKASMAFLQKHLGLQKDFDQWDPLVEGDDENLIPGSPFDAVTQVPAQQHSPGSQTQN
row,Structure (SMILES),inhibition
1,Cc1cc(/C=C(\C#N)C(=O)NCC2CCCO2)c(C)n1-c1ccc(Cl)cc1 (stereo unspecified),9%
2,Cc1cccc(NS(=O)(=O)c2ccc3[nH]c(=O)oc3c2)c1C,17%
3,Cc1ccc(NS(=O)(=O)c2ccc3c(c2)oc(=O)n3C)cc1F,53%
4,Cc1ccc(NS(=O)(=O)c2ccc3[nH]c(=O)oc3c2)c(C)c1,18%
5,Cn1c(=O)oc2cc(S(=O)(=O)Nc3ccc(F)cc3)ccc21,24%
6,CC(=O)Nc1ccc(NC(=O)CCn2c(=O)oc3ccccc32)cc1,30%
7,O=C(N/C=C/c1ccco1)OCc1ccccc1,-3%
8,CCc1ccc(NC(=O)Nc2cc(C(=O)NCC3CCCO3)ccc2N2CC3CC(C2)c2cccc(=O)n2C3)cc1 (stereo unspecified),8%
9,CCOC(=O)NC(=O)CSc1nc(-c2ccc(C)c(C)c2)cn1-c1ccccc1,56%
10,O=C(CCCSc1ccc(Cl)cc1)Nc1cc(S(=O)(=O)N2CCOCC2)ccc1O,75% (active)
11,Cc1ccc(-n2c(C)cc(/C=C(\C#N)C(=O)NCC3CCCO3)c2C)cc1 (stereo unspecified),23%
12,O=C(Oc1ccc(Oc2ccccc2)cc1)N1CCC(O)CC1,82% (active)
13,O=C(Oc1ccc(-c2ccccc2)cc1)N1CCOCC1,98% (active)
14,COc1cccc(NC(=O)Nc2cc(C(=O)NCC3CCCO3)ccc2N2CC3CC(C2)c2cccc(=O)n2C3)c1 (stereo unspecified),18%
15,CCn1c(NC(=O)c2cccc(Cn3cc(Cl)cn3)c2)nc2ccccc21,0%
16,CCOC(=O)N1CCN(C(=O)CCN2C(=O)COc3ccc(C)cc32)CC1,22%
17,CCOCCCNC(=O)c1ccc(N2CC3CC(C2)c2cccc(=O)n2C3)c(NC(=O)Nc2cccc(OC)c2)c1 (stereo unspecified),21%
18,O=C(c1ccccc1)c1ccc(OC(=O)N2CCOCC2)cc1,55%

row,Structure (SMILES),inhibition
1,Cc1cc(C(=O)CSc2nc(N)cc(=O)[nH]2)c(C)n1CCc1ccc(Cl)cc1,6%
2,CCCNC(=O)c1ccc(N2CC3CC(C2)c2cccc(=O)n2C3)c(NC(=O)Nc2ccc(CC)cc2)c1 (stereo unspecified),18%
3,CCCCOC(=O)Nc1nnc(CCc2ccccc2)s1,22%
4,O=C(Oc1nsnc1N1CCOCC1)N1CCCCC1,65%
5,CCOC(=O)N1CCN(C(=O)c2ccc3c(=O)n4c(nc3c2)CCCCC4)CC1,8%
6,CCOC(=O)N1CCN(C(=O)c2cccc(S(=O)(=O)Nc3ccc(Br)cc3)c2)CC1,7%
7,O=C(Oc1nsnc1N1CCOCC1)N1CCOCC1,84% (active)
8,COc1cccc(NC(=O)Nc2cc(C(=O)NC(C)C)ccc2N2CC3CC(C2)c2cccc(=O)n2C3)c1 (stereo unspecified),41%
9,Cc1cccc(C2=NN(c3ccc(Br)cc3)[C@@H](C(=O)N3CCOC3=O)[C@@H]2c2ccccc2)c1,18%
10,O=C(/C=C/c1cccs1)c1cc(Br)ccc1OC(=O)N1CCOCC1,91% (active)
11,O=C(Oc1nsnc1N1CCCCC1)N1CCOCC1,55%
12,O=C(Oc1cccc(Oc2ccccc2)c1)N1CCOCC1,18%
13,CCOC(=O)N1CCC(NC(=O)CC2C(=O)NCCN2Cc2ccccc2F)CC1 (stereo unspecified),10%
14,O=C(Oc1ccnc2cc(Cl)ccc12)N1CCOCC1,22%
15,COc1cccc(CNC(=O)CCC2CCCN(Cc3cc(Cl)ccc3O)C2)c1 (stereo unspecified),24%
16,COc1cc(OC)c(NC(=O)CCNS(=O)(=O)c2ccc3c(c2)oc(=O)n3C)cc1Cl,6%
17,O=C(Oc1ccc(-c2ccccc2)cc1)N1CCCCC1,79% (active)
18,CCCCOC(=O)c1ccc(OC(=O)N2CCOCC2)cc1,93% (active)
